# 3CLpro inhibitor = SARS-CoV 3CLpro protease inhibitors, primary screen, biochemical, quenched FRET; recombinant SARS-CoV 3CLpro, quenched FRET peptide cleavage; Replicase polyprotein 1ab (Severe acute respiratory syndrome coronavirus), P0C6X7; inhibition, % at 6 µM; hit rate 0.14% among 290,000; in the data active = inhibition above about 12%
# PrPC surface inh = inhibitors of human cell surface prion protein PrPC, primary screen, cell-based, TR-FRET; AID 720596, 2013; TR-FRET read-out; inhibition, % at 13.8 µM; hit rate 0.43% among 370,000; Major prion protein (Homo sapiens), P04156; in the data active = inhibition above about 24%
# BJeLR lethal = MLPCN primary cell-based screen for lethality selective to Ras in HRASV12 cells; BJeLR (HRASV12) viability, CellTiter-Glo ATP luminescence, 48 h; hit rate 0.17% among 300,000; inhibition, % (test concentration not listed); in the data active = inhibition above about 50%
# VHR inh abs = VHR1 phosphatase inhibitors, primary screen, biochemical, absorbance, uHTS; Dual specificity protein phosphatase 3 (Homo sapiens), P51452; recombinant VHR phosphatase, pNPP absorbance; inhibition, % at 13.3 µM; hit rate 0.52% among 290,000; AID 1654, 2009; in the data active = inhibition above about 50%
# Sa ugtP lethal = growth inhibition of ugtP-null S. aureus, primary screen, RN4220 ugtP deletion, OD600. 16 h. growth inhibition, % (concentration not given with the values). hit rate 0.54% among 330,000. AID 1259309, 2017; in the data active = growth inhibition above about 68%
# Sa RN4220 lethal = growth inhibition of S. aureus RN4220, primary screen, OD600; 16 h; inhibition, % (concentration not given with the values); hit rate 0.33% among 330,000; in the data active = inhibition above about 85%
# PrPC TRFRET cf = confirmation of inhibitors of cell surface human prion protein, confirmation, cell-based, TR-FRET. hit rate 65% among 1,500. shares compounds with PrPC surface inh. cell surface PrPC level. inhibition, % at 13.8 µM; in the data active = inhibition above about 25%
# LD9 tox = cytotoxicity in LD9 cells, cytotoxicity control for cell surface PrPc inhibitor project, cell-based, luminescence, high throughput. hit rate 29% among 1,500. AID 743201, 2013. luminescence viability. inhibition, % at 13.8 µM. shares compounds with PrPC surface inh; in the data active = inhibition above about 9.5%
# Numbers stand for hits; 0 = inactive; - = no result given. An excerpt weighted towards active compounds, which were near 1.4% of everything screened.
SMILES,3CLpro inhibitor,PrPC surface inh,BJeLR lethal,VHR inh abs,Sa ugtP lethal,Sa RN4220 lethal,PrPC TRFRET cf,LD9 tox
COC(=O)C1Cc2c([nH]c3ccccc23)C2CCC(=O)N12 (centres undefined),-,0,-,-,-,-,-,-
CC(C)CC(N)c1csc(Nc2cnccn2)n1 (centres undefined),-,31,-,-,-,-,26,0
Cc1cccc(C)c1NS(=O)(=O)c1ccc(-c2cnc(C3CC3)o2)cc1,0,25,60,0,0,0,0,29
COc1ccc(S(=O)(=O)Nc2ccc(C)cc2)cc1N(C)S(=O)(=O)c1ccc(Cl)cc1,0,25,0,0,0,0,0,0
CCN1CC2C3C(=O)N(Cc4ccccc4)C(=O)C3[C@](Cc3ccccc3)(C1=O)N2C(=O)c1ccc(C)cc1 (some centres undefined),-,-,-,-,0,0,-,-
O=C(Nc1ccc(OC(F)(F)F)cc1)Nc1cccc([N+](=O)[O-])c1,0,25.6,0,0,99.7,100.0,42.9,41.5
CC(C(=O)O)C1C[C@@]1(C)C(NC(=O)OCc1ccccc1)c1ccccc1 (some centres undefined),-,-,-,-,0,0,-,-
Cc1cc(N2CCCC2=O)cc(C)c1S(=O)(=O)NCCOc1ccc(C(C)(C)C)cc1,0,32,0,0,0,0,29,0
CC(=O)NC(=Cc1ccc2c(c1)OCO2)C(=O)NCCO,-,-,-,-,0,0,-,-
C#CCNC(=O)c1cc(-c2ccccc2)sc1N,-,0,-,-,-,-,-,-
COc1ccccc1-c1nnc(Nc2nc3c(OC)cccc3s2)o1,0,42,0,0,0,0,69,40
Cc1ccc(S(=O)(=O)N2CCCCC2)cc1NC(=O)Cn1ncc(Cl)c(Cl)c1=O,-,31,-,-,0,0,0,94
C#CCOCCOCCOCCNc1nc(N2CCN(C(=O)C(CCCCN)n3cc(C(N)C(C)CC)nn3)CC2)nc(N2CCN(C(=O)C(Cc3ccc(O)cc3)n3cc(C(N)C(C)CC)nn3)CC2)n1 (centres undefined),-,-,-,-,0,0,-,-
O=S(c1ccc2ccccc2c1)c1cnns1 (centres undefined),0,34,-,0,0,0,0,76
CNCC1Oc2ccc(NC(=O)Nc3ccc4c(c3)OCO4)cc2C(=O)N(C(C)CO)CC1C (centres undefined),-,-,-,-,0,0,-,-
C#CCOCCOCCOCCNc1nc(N2CCN(C(=O)CCCCCCCCCCNC(=O)C(CCSC)n3cc(CCO)nn3)CC2)nc(N2CCN(C(=O)CCCCCCCCCCNC(=O)C(C(C)O)n3cc(C)nn3)CC2)n1 (centres undefined),-,-,-,-,0,0,-,-
CC(C=NN1CCN(Cc2ccc(C)cc2)CC1)=Cc1ccccc1,-,-,-,-,0,0,-,-
CC1=CC2OC3CC4OC(=O)C=CC=CC(C(C)O)OCC(O)C5(C)OC5C(=O)OCC2(CC1O)C4(C)C31CO1 (centres undefined),-,88.8,-,-,-,-,96.0,59.8
Nc1ncnc2c(C3OC(CO)C(O)C3O)c[nH]c12 (centres undefined),-,57,-,-,-,-,61,91
CCC(C)C1COCCS(=O)(=O)N1Cc1ccccc1F (centres undefined),-,-,-,-,0,0,-,-
COc1ccc([N+]([O-])=Cc2ccoc2)cc1,-,-,-,-,0,0,-,-
COCCNC(=O)C(c1ccc(C)o1)N(Cc1ccc(OC)cc1)C(=O)Cn1nnc2ccccc21 (centres undefined),0,0,0,0,0,0,-,-
COc1cc(/C=C(\C#N)C(=O)Nc2cccc(C(=O)O)c2)ccc1OCc1ccc(C)cc1,0,0,0,0,0,0,-,-
CCOC(=O)C1C2COc3cc(OC)ccc3C2N2C(=O)c3cc(F)ccc3NC(=O)[C@@]12C (some centres undefined),-,-,-,-,0,0,-,-
COc1ccc(N=NC2=C(O)CC(C)(C)CC2=O)cc1,0,0,0,0,0,0,-,-
COc1ccccc1Cn1c(=S)[nH]c2ccccc2c1=O,0,62,0,0,0,0,90,0
Cc1cc(C)c2nc(SC3CCOC3=O)cc(C)c2c1 (centres undefined),0,77.5,0,0,0,0,86.5,0
O=C(Nc1nccs1)c1ccc(COc2ccccc2Br)o1,0,26.4,0,0,0,0,0,0
Cc1cccc(N2CCN(C(=O)c3cc(S(=O)(=O)N4CCCC4)cn3C)CC2)c1C,0,24.5,0,0,0,0,0,0
